miR-21 act – qHTS Assay for Modulators of miRNAs and/orActivators of miR-21; HeLa miR-21 FLuc reporter, luciferase, 48 h; Potency, µM (titrated, usually from 38.3 µM), without a hit: at the top dose activity change, positive = activation, most hits filed as activators; 340,000 tested, under 10 active; AID 2288, 2010;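 note: % of control where 0% means no effect; miR-21 action dims this reporter so a rising signal means less miR-21 action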
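HeLa cells stably expressing CMV-driven firefly luciferase with a downstream miR-21 binding sequence, endogenously expressing miR-21, were treated with titrations (up to about 40uM final) for 48 hours at 37 degree Celsius. Luciferase luminescence was read after lysis.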
PI4K2A inh – qHTS for small molecular inhibitors of PI4K2A; purified PI4K2A, ADP-Glo luminescence, 1 h; hits give low values; AID 1346378, 2018; actives 0.13% (n = 420,000); Phosphatidylinositol 4-kinase type 2-alpha (Homo sapiens), Q9BTU6; activity change, negative = inhibition, % at 76.9 µM; in the data active = activity change below about -50%; inconclusive = mostly about -30% to -49%;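 note: -100% = wells without enzyme as full effect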
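ADP-Glo luminescence measured ADP generated by PI4K2A enzyme (4 ug/mL before mixing) with 1.2 mM PI substrate (pre-mix) and 300 microM ATP (pre-mix). Tris pH7.5 buffer with MgCl2, Triton X-100; 1 h reaction at ambient temperature.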
Nrf2 activator – qHTS of Nrf2 Activators; AREc32 ARE-luciferase reporter (MCF7-derived line), luminescence, 24 h; Potency, µM (highest dose often 46.1 µM), for inactives: at the top dose activation, most hits filed as activators; actives 0.31% (n = 410,000); note: potency is the fitted concentration of half-maximal effect; % of control where 0% means no effect; nearly all actives have a fitted effect of over 65% in size
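ARE activation measured as luciferase luminescence (Steady-Glo, 30 min RT) in AREc32_Fluc cells after 24 hr compound exposure at 37 deg C, 5% CO2; cells seeded overnight at 1000/well in OPTI-MEM, 5% FBS.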
GALK inh – qHTS Assay for Inhibitors of Human Galactokinase (GALK) | Potency, µM (titrated, usually from 57.5 µM), inactives show at the top dose activity change, negative = inhibition, actives largely listed as inhibitors | P51570 | Purified GALK, Kinase-Glo residual ATP luminescence | actives 0.007% (n = 270,000); note: potency is the fitted concentration of half-maximal effect; % is set by controls: 0 for no effect and ±100 for the full control effect
Target sequence (P51570 whole entry, looked up): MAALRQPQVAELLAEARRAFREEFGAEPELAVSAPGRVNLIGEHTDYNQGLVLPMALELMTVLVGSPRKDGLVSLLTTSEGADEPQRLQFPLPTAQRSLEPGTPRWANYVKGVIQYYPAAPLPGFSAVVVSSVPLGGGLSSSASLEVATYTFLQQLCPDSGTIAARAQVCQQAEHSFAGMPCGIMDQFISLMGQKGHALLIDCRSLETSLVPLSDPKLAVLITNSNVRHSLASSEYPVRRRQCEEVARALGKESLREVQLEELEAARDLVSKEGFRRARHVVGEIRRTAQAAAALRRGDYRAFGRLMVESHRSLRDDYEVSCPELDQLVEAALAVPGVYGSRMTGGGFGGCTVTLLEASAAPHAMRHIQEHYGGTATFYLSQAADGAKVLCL
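Galactose (100 uM) and ATP (35 uM) were turned over by 5 nM GALK for 1 h at RT. Kinase-Glo Plus then converted the remaining ATP into a luminescent signal.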
Nrf2 block – Nrf2 qHTS screen for inhibitors | A549 ARE-Fluc reporter, luciferase luminescence, 18-24 h | Potency, µM (series often up to 46 µM), inactives show top-dose activity change, negative = inhibition, most hits filed as inhibitors | actives 2.1% (n = 360,000) | AID 504444, 2011; note: potency is the fitted concentration of half-maximal effect; % is set by controls: 0 for no effect and ±100 for the full control effect; nearly all actives have a fitted effect of over 60% in size
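Quantitative HTS in A549 cells stably bearing an antioxidant response element-firefly luciferase construct. Inhibition of Nrf2-driven transcription was scored by luminescence after 18-24 h of compound exposure at 37 °C.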
A549 tox – Nrf2 qHTS screen for inhibitors: counterscreen for cytotoxicity. A549 ARE-Fluc cells, CellTiter-Fluor viability, 18-24 h. Potency, µM (highest dose often 46 µM), without a hit: at the top dose activity change, negative = cytotoxicity, most hits filed as inhibitors. actives 0.16% (n = 390,000). AID 504648, 2011; note: potency is the fitted concentration of half-maximal effect; % is set by controls: 0 for no effect and ±100 for the full control effect
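A549 ARE_Fluc cells in 5% FBS OPTI-MEM were exposed to compounds in concentration-response for 18-24 h at 37 deg C. Viability was read by CellTiter-Fluor fluorescence (Ex 405/Em 525) after 30 min, before the luciferase read.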
Numbers without * were called inactive; ? = inconclusive; / = not tested or not shown; ! = a repeat was not active; [ ] = dose if it differs, or a comment. Most compounds without a hit are left out; they make up all but 2.2% or so of the library. Unless noted, calls come from the whole dose curve; as a rule, active = well fitted curve in the direction sought with a large enough effect; inconclusive = small, poorly fitted or top-dose-only effect, or another doubt; inactive = no such curve, though single readings can be large; an effect the other way counts as inactive or inconclusive.

SMILES | miR-21 act | PI4K2A inh | Nrf2 activator | GALK inh | Nrf2 block | A549 tox
CCCCc1cccc2[nH]cc(C)c12 | / | 2 | / | / | / | /
CC(C)CN1CN2Cc3ccccc3C2CS1(=O)=O (stereo not drawn) | / | -3 | / | / | / | /
Cc1ccccc1C(=O)N(Cc1nc(-c2ccc(Cl)cc2)no1)C(C)C | 11% | -2 | 0% | / | ? | -5%
Cc1ccc(Cl)cc1N1CCN(C(=O)C(C)n2ncn3cccc3c2=O)CC1 (stereo not drawn) | 14% | -9 | 0% | / | 18µM*! | ?
CC(=O)NC1CCCCN(Cc2cccc(F)c2)C1=O (stereo not drawn) | / | -1 | / | / | / | /
CN(C)c1ccc(/C=C2\CCC/C(=C\c3ccccc3)C2=O)cc1 | -11% | -8 | 0% | -2% | 5% | -14%
CCCc1ccc(C(=O)O/N=C(\N)c2ccccn2)cc1 | ? | -85* | -3% | 18% | ? | -1%
CC(C)C(NS(=O)(=O)c1c(Cl)cccc1Cl)C(=O)OCC(=O)c1c[nH]c2ccccc12 (stereo not drawn) | ? | -4 | 0%[9.22 µM] | -6% | 23µM* | ?
CCOC(=O)[C@@]12CN(C(=O)OC(C)(C)C)CC=C1N(Cc1ccc(OC)cc1)C(=O)[C@H]2CC(=O)N1CCCCC1 | / | -4 | / | / | / | /
O=S(=O)(c1ccc2c(c1)OCCO2)N1CCN(S(=O)(=O)c2ccc(Cl)cc2F)CC1 | / | / | / | / | 4% | -1%
c1coc(CNc2ncnc3c2[nH]c2ccccc23)c1 | / | / | / | / | 16µM* | -3%
Clc1cccc(OCc2nc(-c3ccncc3)n[nH]2)c1 | 2% | -2 | 0% | 2% | 21µM* | -1%
CN1/C(=C\C=C2/SC(=S)NC2=O)C(C)(C)c2ccccc21 | 20% | -9 | 5% | -1% | ? | 15µM*
O=C(CN1C(=O)CCSc2ccccc21)Nc1ccc(F)cc1F | / | 1 | / | / | / | /
Cc1ccc(C)c(/C=N/Nc2ccccn2)c1 | -36% | 3 | 8.9µM* | 0% | ? | 1%
OC(COc1ccccc1)CSc1ncn[nH]1 (stereo not drawn) | 1% | -1 | 0% | -2% | / | -4%
COc1ccc(CNC2CCC23CCC(c2ccccc2)CC3)cc1OC (stereo not drawn) | / | -5 | / | / | / | /
Cc1cc(/C=C2\Sc3ccccc3N2C)cc(C)[n+]1CC1CCCO1 (stereo not drawn) | 27% | -4 | 12% | -1% | 1.2µM* | 4.1µM*
COc1ccc(CSc2nnc(SCc3ccccc3)s2)cc1 | / | 2 | / | / | / | /
CCCCN(C)C(=O)c1ccc2c(c1)N(Cc1ccc(F)cc1)C(=O)c1ccccc1S2(=O)=O | 2% | -7 | 7% | / | 16µM* | ?
CCC(COC(=O)c1ccccc1)Oc1cc(NCc2ccccc2)c2ncn(C(C)C)c2c1 (stereo not drawn) | / | -30 | -5% | / | 23µM* | 16µM*
COC(=O)C1=C(C)NC(C)=C(C(=O)OCC(C)C)C1c1ccccc1[N+](=O)[O-] (stereo not drawn) | / | 1 | 3% | / | 16µM* | -10%
CCOC(=O)Cc1nc(N2CCCN(C(C)=O)CC2)c2c(C)c(C(=O)OCC)sc2n1 | / | 1 | / | / | / | /
COC(=O)[C@]12C[C@H](CC(=O)N3CCN(C(=O)C4CC4)CC3)C(=O)N(CCC3=CCCCC3)C1=C[C@H](C1CCCC1)O[C@@H]2C | / | -1 | / | / | / | /
CC1(C)c2ssc(=S)c2-c2ccccc2N1C(=O)CSC1=NCCS1 | 9% | -6 | 3% | -2% | 15µM* | -14%
SMILES | miR-21 act | PI4K2A inh | Nrf2 activator | GALK inh | Nrf2 block | A549 tox
Cc1ccc(Cl)cc1N1CCN(C(CC(C)C)c2nnnn2CC2CCCO2)CC1 (stereo not drawn) | -3% | 6 | 0% | -2% | / | -5%
Cc1csc2nc(NC(=O)c3ccccc3)sc(=O)c12 | -22% | 1 | 3.2µM* | / | ? | -1%
O=c1[nH]c(Nc2ccc(F)cc2)cc2ccccc12 | -12% | -51* | 11% | -2% | ? | -11%
COC(=O)N/N=C/c1cccc([N+](=O)[O-])c1 | -1% | 10 | 10% | -2% | -16% | -9%
CC1(C)CC(=O)C2=C(C1)OC1=C(C(=O)CC(C)(C)C1)C2c1cc([N+](=O)[O-])cc([N+](=O)[O-])c1O | 19% | -3 | 4% | 4% | ? | ?
O=C(c1ccc(CSc2nc3ccncc3n2Cc2ccc(F)cc2)cc1)N1CCCCCC1 | 10% | -2 | -1% | / | 18µM* | -4%
CC(=O)OCC(=O)[C@@]1(O)[C@H](OC(C)=O)C[C@H]2[C@@H]3CCC4=CC(=O)C=C[C@]4(C)[C@@]3(F)[C@@H](O)C[C@@]21C | / | 1 | / | / | / | /
COCCCNC(=O)c1ccc(-n2c(-c3ccccc3)cc3c2CCCCC3)cc1 | 6% | -1 | ? | / | ? | -14%
CN(CC(=O)Nc1ccc(F)cc1)C(=O)c1cccc(S(=O)(=O)N2CCN(c3ccc(F)cc3)CC2)c1 | / | 2 | 1% | / | 21µM* | -22%
Cc1ccc(-n2ncc3c(SCc4cccnc4)ncnc32)c(C)c1 | 5% | 2 | 3% | 4% | 4.1µM* | -20%
O=C(O)c1ccc2nc(-c3cc4cccc(O)c4oc3=O)[nH]c2c1 | ? | -54* | -5% | / | / | -10%
Cc1ccc(NS(=O)(=O)c2ccc(C(=O)N3CCN(S(=O)(=O)c4ccccc4)CC3)cc2)cc1 | / | 1 | 1% | / | 21µM* | -25%
COc1ccc(S(=O)(=O)N2CCC(C(=O)Nc3ccc4c(c3)OCCO4)CC2)cc1OC | -3% | -4 | 0% | -1% | 21µM* | 2%
Cc1ccc(NC(=O)CN2C(=O)CCSc3ccccc32)cc1C | / | 7 | / | / | / | /
CC(=O)c1[nH]c(C)c(C(=O)N2CCCC(Nc3ccc(C(C)C)cc3)C2)c1C (stereo not drawn) | -1% | -8 | 0% | -3% | 15µM* | ?
Cc1ccc(C)c(N2CCN(C(=O)CCS(=O)(=O)c3ccc4c(c3)CCN4C(=O)C3CC3)CC2)c1 | 2% | 2 | 0% | 4% | 26µM* | -4%
Cc1cc(C)n2nc(CC#N)c(C#N)c2n1 | -4% | 1 | 0% | 1% | ? | -2%
Cc1ccc(S(=O)(=O)N2CCN(C(=O)CNC(=O)c3ccc(Cl)cc3)CC2)cc1 | / | 1 | 1% | / | 21µM* | 0%
Cc1ccc(-c2ccc(C(=O)NCc3ccccc3)o2)c2ccccc12 | -23% | -5 | 3% | / | -19% | 0%
O=C(/C=C/c1ccco1)N1CCc2ccccc21 | -30% | -53* | ? | -2% | ? | 0%
COc1ccc(CCNc2nc(C)nc3c2oc2ccccc23)cc1OC | 25% | -3 | 4% | 0% | 18µM* | ?

High-throughput results as filed in PubChem.
